# The source made the active and inactive calls. Unless noted, no rule for the calls is given here.
# Columns and labels:
# [1] = A549 cell viability effects, profiling panel, calcein-AM fluorescence, 48 h, basal (AID 1162); settings: higher = more signal; also: test concentration not given here
# [2] = adipocyte viability effects, profiling panel, cell-based, 3T3-L1 adipocytes, calcein-AM fluorescence, 48 h, basal (AID 1163); settings: 3T3-L1 adipocytes viability, higher = more signal; also: test concentration not given here
# [3] = HepG2 cell viability effects, profiling panel, calcein-AM fluorescence, 48 h, basal (AID 1164); settings: higher = more signal; also: test concentration not given here
# [4] = MM1S cell viability effects, profiling panel, calcein-AM fluorescence, 48 h, basal (AID 1165); settings: higher = more signal;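 also: viability of MM1S multiple myeloma cells under basal unstimulated conditions; test concentration not given here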
# [5] = basal RPMI8226 viability, no added stimulus, profiling panel, cell-based, calcein-AM fluorescence, 48 h, PK04 Diversity Set (AID 1166); settings: RPMI8226 myeloma viability, higher = more signal;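 also: cells grown under basal conditions without added stimulus; test concentration not given here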
# [6] = basal HepG2 mitochondrial membrane potential changes, profiling panel, cell-based, JC-1 fluorescence, 24 h, 100 nL compound (AID 1167); settings: higher = more signal; also: test concentration not given here
# [7] = basal 3T3-L1 adipocyte mitochondrial potential changes, profiling panel, cell-based, JC-1 fluorescence, 3T3-L1 adipocytes, 24 h, 100 nL compound (AID 1168); settings: JC-1 mitochondrial fluorescence, higher = more signal, called active from +8 up or from −8 down; also: test concentration not given here
# [8] = basal RPMI8226 mitochondrial membrane potential changes, profiling panel, cell-based, JC-1 fluorescence, 24 h, 100 nL compound (AID 1169); settings: RPMI8226 myeloma, JC-1 mitochondrial potential fluorescence, higher = more signal; also: test concentration not given here
# [9] = basal MM1S mitochondrial membrane potential changes, profiling panel, cell-based, JC-1 fluorescence, 24 h, 100 nL compound (AID 1170); settings: higher = more signal; also: test concentration not given here
# [10] = A549 lung cancer cell viability effects, profiling panel, resazurin fluorescence, 24 h, PK04 Diversity Set (AID 1171); settings: higher = more signal, called active from +8 up or from −8 down; also: test concentration not given here
# [11] = HepG2 liver cancer cell viability effects, profiling panel, resazurin fluorescence, 24 h, PK04 Diversity Set (AID 1172); settings: higher = more signal; also: test concentration not given here
# [12] = basal S. cerevisiae growth modulation, no modifier, primary screen, OD600, strain BY4716, 24 h, basal condition (AID 1173); settings: OD600, 24 h, higher = more signal, called active from +8 up or from −8 down
# [13] = MM1S myeloma cell viability, profiling panel, resazurin fluorescence, basal, 24 h, PK04 Diversity Set (AID 1174); settings: higher = more signal, called active from +8 up or from −8 down;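 also: MM1S multiple myeloma cell line; test concentration not given here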
# [14] = target: Dihydroorotate dehydrogenase (quinone), mitochondrial (Plasmodium falciparum (isolate 3D7)) (UniProt Q08210); test: PfDHODH enzyme inhibitors, primary screen, biochemical, C-terminal His tag, absorbance 600 nm (AID 1175); settings: DCIP absorbance 600 nm, higher = more signal, called active from +8 up or from −8 down;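 also: recombinant parasite enzyme with a five histidine tag at its C terminus; test concentration not given here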
# [15] = P. aeruginosa biofilm formation inhibitors, primary screen, strain PAO1, LB-PBS medium, absorbance 600 nm (AID 1176); also: test concentration not given here; settings: P. aeruginosa PAO1 growth/biofilm, A600, 12 h; higher = more signal
# [16] = S. cerevisiae RM11-1a growth modifiers, primary screen, strain RM11-1a, OD600, basal, 24 h (AID 1177); settings: OD600, 24 h, higher = more signal, called active from +8 up or from −8 down;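 also: cultures grown under basal conditions with no added stressor; test concentration not given here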
# [17] = E. coli acrAB mutant growth effects, primary screen, E. coli filamentation inducers, strain DRC39, OD650, 24 h (AID 1178); settings: higher = more signal, called active from +8 up or from −8 down;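 also: growth measured as culture turbidity by optical density at 650 nm; test concentration not given here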
# [18] = E. coli acrAB mutant growth effects, primary screen, E. coli filamentation inducers, strain DRC39, OD650, 48 h (AID 1179);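 also: screen aims at cell division blockers that make cells filament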; settings: E. coli DRC39 delta-acrAB growth, higher = more signal, called active from +8 up or from −8 down
# [19] = RPMI8226 myeloma cell viability, profiling panel, resazurin fluorescence, basal, 24 h, PK04 Diversity Set (AID 1180); settings: higher = more signal;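 also: RPMI8826 multiple myeloma cell line at 5000 cells per well; test concentration not given here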
# [20] = target: E3 ubiquitin-protein ligase XIAP (Homo sapiens) (UniProt P98170); test: XIAP binders, primary screen, biophysical, small-molecule microarray, fluorescence 635 nm (AID 1181); settings: small-molecule microarray binding, higher = more signal;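 also: score merges 667 nm emission and signal to noise over triplicate slides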
# Chain of E3 ubiquitin-protein ligase XIAP (Homo sapiens) (P98170 whole entry, looked up): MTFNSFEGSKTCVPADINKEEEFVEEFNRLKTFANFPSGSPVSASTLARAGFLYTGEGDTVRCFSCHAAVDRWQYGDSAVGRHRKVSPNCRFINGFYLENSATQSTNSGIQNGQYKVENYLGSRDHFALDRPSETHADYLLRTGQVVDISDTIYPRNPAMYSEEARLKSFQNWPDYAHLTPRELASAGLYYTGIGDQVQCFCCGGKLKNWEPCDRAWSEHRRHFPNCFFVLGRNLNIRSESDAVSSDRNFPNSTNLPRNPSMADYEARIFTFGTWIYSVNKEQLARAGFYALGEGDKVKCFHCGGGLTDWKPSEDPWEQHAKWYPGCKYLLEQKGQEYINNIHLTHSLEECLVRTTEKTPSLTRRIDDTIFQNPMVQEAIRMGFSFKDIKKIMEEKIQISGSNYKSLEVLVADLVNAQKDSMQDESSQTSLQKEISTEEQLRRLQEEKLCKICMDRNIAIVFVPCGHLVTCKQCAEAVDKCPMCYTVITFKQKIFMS
# Chain of Dihydroorotate dehydrogenase (quinone), mitochondrial (Plasmodium falciparum (isolate 3D7)) (Q08210 whole entry, looked up): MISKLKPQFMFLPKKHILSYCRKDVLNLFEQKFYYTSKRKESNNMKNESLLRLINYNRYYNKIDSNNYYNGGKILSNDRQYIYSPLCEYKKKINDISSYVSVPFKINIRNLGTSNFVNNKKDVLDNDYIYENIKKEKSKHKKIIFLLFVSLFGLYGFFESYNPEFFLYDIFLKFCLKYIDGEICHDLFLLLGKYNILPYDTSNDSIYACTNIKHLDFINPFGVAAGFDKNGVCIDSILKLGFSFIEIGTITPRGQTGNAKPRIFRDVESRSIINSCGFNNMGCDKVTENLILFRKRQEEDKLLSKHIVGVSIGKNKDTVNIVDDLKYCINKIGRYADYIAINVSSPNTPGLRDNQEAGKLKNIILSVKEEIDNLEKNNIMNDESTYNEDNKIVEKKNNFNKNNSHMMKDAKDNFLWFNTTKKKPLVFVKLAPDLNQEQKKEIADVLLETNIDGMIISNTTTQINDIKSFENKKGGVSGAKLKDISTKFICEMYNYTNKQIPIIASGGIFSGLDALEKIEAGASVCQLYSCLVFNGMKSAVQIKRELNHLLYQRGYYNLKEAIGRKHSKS
SMILES,z-score [1],z-score [2],z-score [3],z-score [4],z-score [5],z-score [6],z-score [7],z-score [8],z-score [9],z-score [10],z-score [11],z-score [12],z-score [13],composite z-score [14],z-score [15],z-score [16],z-score [17],z-score [18],z-score [19],composite z-score [20]
C[C@]1(C(=O)NCCN2CCOCC2)c2ccccc2C(=O)N(Cc2cc(F)cc(C(F)(F)F)c2)[C@H]1c1ccc(CO)cc1,0.13,-0.35,0.545,-0.89,0.231,2.36,0.835 (inactive),0.695,-0.714,0.693 (inactive),-0.0395,0.375 (inactive),-0.464 (inactive),0.376 (inactive),0.664 (inactive),0.0645 (inactive),1 (inactive),1.67 (inactive),0.0794,-0.116
COc1ccc(C(O)C2C=CC3C(=O)N(c4ccccc4)C(=O)C3N2Nc2ccccc2)cc1 (stereo not given),-0.0572,-0.936,0.204,0.254,0.0459,-1.2,-0.233 (inactive),-0.402,-0.626,0.117 (inactive),-0.377,-2.39 (inactive),-0.582 (inactive),0.618 (inactive),0.571 (inactive),-0.0179 (inactive),-0.519 (inactive),-0.43 (inactive),-0.841,0.438
CCOC(=O)C1=C[C@@H](C(C)(C)C)N(S(=O)(=O)c2ccc(C)cc2)[C@H]1c1ccc(C)cc1,-0.681,0.226,-1.73,-1.01,-1.1,6.67,-0.251 (inactive),-0.901,0.933,0.51 (inactive),-0.473,1.01 (inactive),-0.328 (inactive),-0.186 (inactive),0.148 (inactive),0.526 (inactive),-0.617 (inactive),-0.823 (inactive),-2.18,-0.0017
COCC1C2CC[C@H]3C(OCc4ccc(OC)cc4)OC[C@]4(C)[C@H]3C2=C(CN4C(=O)OC(C)(C)C)[C@H](C)C1COC (stereo not given in full),-0.226,0.335,0.919,-2.64,-4.48,5.54,-0.664 (inactive),-0.205,-1.22,-0.0834 (inactive),-0.819,-0.316 (inactive),-0.79 (inactive),-0.566 (inactive),0.796 (inactive),-0.688 (inactive),-0.705 (inactive),0.286 (inactive),-0.723,0.441
COC(=O)[C@@]1(Cc2ccccc2CN=[N+]=[N-])N=C(c2ccc(OCCCO)cc2)O[C@H]1c1ccccc1CN=[N+]=[N-],-3.82,0.522,-5.01,-3.56,-3.89,-0.86,-1.38 (inactive),-1.07,-2.09,-2.82 (inactive),-1.67,1.66 (inactive),-4.85 (inactive),2.46 (inactive),2.8 (inactive),2.88 (inactive),1.53 (inactive),-0.47 (inactive),-4.32,-0.113
CC(C)C(CO)N1C(=O)[C@@H]2[C@H]3C(=O)OCC=C[C@H]3OC23C=CCN(C(C)(C)C)C(=O)[C@@H]13 (stereo not given in full),-0.234,-0.783,-0.543,0.583,-0.251,-1.16,-0.0819 (inactive),0.185,0.264,-0.166 (inactive),-0.341,0.542 (inactive),-0.763 (inactive),0.648 (inactive),0.137 (inactive),1.18 (inactive),-0.804 (inactive),-0.854 (inactive),-0.941,-0.156
CC(C)N1CC=CC23O[C@@H]4/C=C\CCCOC(=O)C4[C@H]2C(=O)N(CCCCCCO)[C@@H]3C1=O (stereo not given in full),1.46,-0.377,0.922,1.49,0.0006,1.14,-0.0751 (inactive),-0.659,1.23,1.51 (inactive),0.95,-1.13 (inactive),1.3 (inactive),-0.475 (inactive),-0.401 (inactive),0.0759 (inactive),1.62 (inactive),1.93 (inactive),0.708,0.0537
O=C1C2C=CC(C(O)C=Cc3ccc([N+](=O)[O-])cc3)N(Nc3ccccc3)C2C(=O)N1c1ccccc1 (stereo not given),2.48,-0.123,1.28,0.0385,-0.0477,-0.0526,-1.19 (inactive),-0.175,-0.951,-0.102 (inactive),-0.392,-2.88 (inactive),-1.44 (inactive),-0.162 (inactive),1.1 (inactive),-0.0358 (inactive),-0.125 (inactive),0.242 (inactive),0.185,-0.0103

# From PubChem BioAssay
